From PubChem BioAssay (EPA / NIEHS)
Inconclusive results are not listed. Activity calls are given as the source filed them. How the source made its calls, unless noted: active means hit-call score of the fitted dose curve at least 0.9, where 1 is the maximum; inconclusive means response in the unintended direction; inactive means score below 0.9.

Columns and labels:
[1] = read-out: Thyroid Hormone Responsive (THRSP), THRSP (gene 7069); assay: LTEA_HepaRG_THRSP: Life Technologies and Expression Analysis (LTEA) Assay for Thyroid Hormone Responsive (THRSP) using HepaRG (AID 2283536; active means hit-call score of the fitted dose curve at least 0.9, where 1 is the maximum; inactive means score below 0.9); settings: mRNA level, 48 h; actives raise or lower the signal
Outline: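 mRNA induction or loss relative to 0.5% DMSO vehicle was fitted bidirectionally across an eight-point curve whose highest exposure was 100 uM. Human HepaRG liver cells received chemicals in duplicate over 48 h before RNA extraction.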

[2] = read-out: Cellular tumor antigen p53 (Homo sapiens) (UniProt P04637); assay: LTEA_HepaRG_TP53: Life Technologies and Expression Analysis (LTEA) Assay for Tumor Protein P53 (TP53) using HepaRG (AID 2283537; active means hit-call score of the fitted dose curve at least 0.9, where 1 is the maximum; inactive means score below 0.9); settings: mRNA level, 48 h; actives raise or lower the signal
Outline: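 HepaRG, 48 h exposure, top 100 uM, half-log 8-point, 0.5% DMSO vehicle, duplicates. Read: TP53 mRNA by TaqMan qRT-PCR, normalised to ACTB/GAPDH/POLR2A; bidirectional fit vs DMSO.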

[3] = read-out: UDP glucuronosyltransferase (UGT1A1), UGT1A1 (gene 54658); assay: LTEA_HepaRG_UGT1A1: Life Technologies and Expression Analysis (LTEA) Assay for UDP glucuronosyltransferase (UGT1A1) using HepaRG (AID 2283538; active means hit-call score of the fitted dose curve at least 0.9, where 1 is the maximum; inactive means score below 0.9); settings: mRNA level, 48 h; actives raise or lower the signal
Outline: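 Readout is UGT1A1 transcript level by qRT-PCR, normalized to three housekeeping genes, after 48 h chemical treatment of HepaRG cells. Concentrations ran from 100 uM down in half-log steps with 0.5% DMSO, and gain or loss relative to DMSO was fitted.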

[4] = read-out: UDP glucuronosyltransferase (UGT1A6), UGT1A6 (gene 54578); assay: LTEA_HepaRG_UGT1A6: Life Technologies and Expression Analysis (LTEA) Assay for UDP glucuronosyltransferase (UGT1A6) using HepaRG (AID 2283539; active means hit-call score of the fitted dose curve at least 0.9, where 1 is the maximum; inactive means score below 0.9); settings: mRNA level, 48 h; actives raise or lower the signal
Outline: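 HepaRG, 48 h post-plating switch to serum-free induction medium; chemical 48 h, 100 uM top, half-log x8, duplicate, 0.5% DMSO. Phenobarbital 1mM induction control. UGT1A6 mRNA by TaqMan qRT-PCR; gain/loss fit vs DMSO.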

[5] = read-out: X-box binding protein 1 (XBP1), XBP1 (gene 7494); assay: LTEA_HepaRG_XBP1: Life Technologies and Expression Analysis (LTEA) Assay for X-box binding protein 1 (XBP1) using HepaRG (AID 2283540; active means hit-call score of the fitted dose curve at least 0.9, where 1 is the maximum; inactive means score below 0.9); settings: mRNA level, 48 h; actives raise or lower the signal
Outline: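 Transcript levels of XBP1, measured by qRT-PCR and normalised to three housekeeping genes, were fitted bidirectionally relative to 0.5% DMSO controls. Human HepaRG cells received eight-point half-log dilutions from 100 uM for 48 h.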

[6] = LTEA_HepaRG_LDH_cytotoxicity: Cytotoxicity Assessment in the Life Technologies and Expression Analysis (LTEA) Assay (AID 2283563)
Outline: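 Cells were thawed and plated for 48 h. Medium was then replaced with serum-free induction medium. Chemicals (8 half-log points, maximum 100 uM, 0.5% DMSO) were added in duplicate for 48 h, after which spent medium was assayed for LDH.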

[7] = TOX21_p53_BLA_p2_viability: Viability Assessment in the Tox21 HCT-116 p53 Agonism Beta-lactamase Assay, Phase 2 (AID 2283591);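 further: compound exposure lasted 16 h at 37 °C; actives lower the ATP signal meaning cytotoxicity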
Outline: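 Cytotoxicity readout: CellTiter-Glo ATP luminescence, 30 min at room temperature, after the beta-lactamase read. Cells were HCT116 exposed 16 h at 37C to compounds pin-transferred at 217-fold dilution from DMSO stocks.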

[8] = TOX21_p53_BLA_p3_viability: Viability Assessment in the Tox21 HCT-116 p53 Agonism Beta-lactamase Assay, Phase 3 (AID 2283593);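 further: cells exposed to compound for 16 h before reading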
Outline: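 Cellular ATP was quantified by CellTiter-Glo luminescence, read after 30 min at room temperature. Beforehand, HCT116 cells (4000/well) received compound 5 h post-seeding, 217-fold diluted from DMSO, then incubated 16 h at 37C.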

[9] = TOX21_p53_BLA_p5_viability: Viability Assessment in the Tox21 HCT-116 p53 Agonism Beta-lactamase Assay, Phase 5 (AID 2283600)
Outline: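 4000 cells/well; 5 h pre-incubation; DMSO compounds pin-transferred, 217-fold dilution; 16 h, 37C/5% CO2; CCF4-AM 2 h RT; CellTiter-Glo 30 min RT; luminescence.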

[10] = molecular target: Cellular tumor antigen p53 (Homo sapiens) (UniProt P04637); assay: TOX21_p53_BLA_p4_ratio: Tox21 HCT-116 p53 Agonism Beta-lactamase Assay, Ratio, Phase 4 (AID 2283601)
Outline: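 Signal is the blue/green (460nm/530nm) ratio of cleaved versus uncleaved CCF4-AM substrate, read after 2 h substrate loading. Cells were HCT116 carrying the p53-responsive beta-lactamase reporter, dosed 16 h at 37C, 5% CO2; CellTiter-Glo measured in parallel.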

[11] = Tanguay_ZF_120hpf_MORT_legacy: (Legacy) Oregon State University Tanguay Lab 120 Hour Post-fertilization zebrafish Assay for Mortality (AID 2283633)
Outline: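 5D WT zebrafish, chorion removed 4 hpf; 1 embryo/well from 6 hpf; static exposure to 120 hpf, 28C, dark, sealed. Final DMSO 0.64%. Readout: binary mortality, brightfield, 24 + 120 hpf; DMSO as negative control.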

[12] = Tanguay_ZF_120hpf_YSE_legacy: (Legacy) Oregon State University Tanguay Lab 120 Hour Post-fertilization zebrafish Assay for Yolk Sac Edema (AID 2283634);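 on AC50: actives raise the incidence of yolk sac edema above the DMSO baseline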
Outline: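 Dechorionate (pronase, 4 hpf) → place one 6 hpf embryo per well → static compound exposure, sealed and foil-covered, 28C, to 120 hpf → record yolk sac edema as present or absent. Final DMSO 0.64%.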

[13] = Tanguay_ZF_120hpf_AXIS_legacy: (Legacy) Oregon State University Tanguay Lab 120 Hour Post-fertilization zebrafish Assay for Body Axis Malformation (AID 2283635);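 on AC50: potency for an increased fraction of larvae scored with body axis malformation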
Outline: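 Chorion is removed with pronase at 4 hpf, then single 6 hpf embryos are dosed (final DMSO 0.64%) and held statically at 28C in sealed, foil-covered plates. At 120 hpf body axis malformation is recorded as present or absent.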

[14] = Tanguay_ZF_120hpf_EYE_legacy: (Legacy) Oregon State University Tanguay Lab 120 Hour Post-fertilization zebrafish Assay for Eye Malformation (AID 2283636)
Outline: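 Read-out is binary presence or absence of eye malformation, scored by brightfield microscopy at 120 hpf. Single larvae were exposed from 6 hpf in embryo medium containing 0.64% DMSO, with DMSO as baseline.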

[15] = Tanguay_ZF_120hpf_SNOU_legacy: (Legacy) Oregon State University Tanguay Lab 120 Hour Post-fertilization zebrafish Assay for Snout Malformation (AID 2283637)
Outline: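 Snout malformation read as a yes/no call on brightfield images of 120 hpf larvae (Tropical 5D strain). Static exposure began at 6 hpf on dechorionated embryos in 0.64% DMSO, with gain of signal analysed versus DMSO controls.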

[16] = molecular target: Cellular tumor antigen p53 (Homo sapiens) (UniProt P04637); assay: TOX21_p53_BLA_p2_ratio: Tox21 HCT-116 p53 Agonism Beta-lactamase Assay, Ratio, Phase 2 (AID 2283592)
Outline: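 HCT116 p53-bla; 4000 cells/well; 5 h pre-incubation; cpd in DMSO, 217-fold dilution; 16 h 37C/5% CO2; CCF4-AM 2 h RT; Ex 405, Em 460/530 ratio; DMSO = baseline; positive fitting direction.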

[17] = TOX21_p53_BLA_p4_viability: Viability Assessment in the Tox21 HCT-116 p53 Agonism Beta-lactamase Assay, Phase 4 (AID 2283597);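 further: hits lower the luminescence signal meaning cytotoxicity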
Outline: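 Cells plated, 5 h pre-incubation; DMSO compounds pinned (217-fold dilution); 16 h, 37C/5% CO2; CCF4-AM 2 h RT; CellTiter-Glo 30 min RT; luminescence read.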

[18] = molecular target: Cellular tumor antigen p53 (Homo sapiens) (UniProt P04637); assay: TOX21_p53_BLA_p5_ratio: Tox21 HCT-116 p53 Agonism Beta-lactamase Assay, Ratio, Phase 5 (AID 2283599)
Outline: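 Beta-lactamase reporter ratio (blue 460 nm over green 530 nm, 405 nm excitation) after 2 h CCF4-AM loading, in HCT-116 cells exposed 16 h at 37 C to compounds pinned at 217-fold dilution. Increases relative to DMSO baseline scored.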

[19] = molecular target: Cellular tumor antigen p53 (Homo sapiens) (UniProt P04637); assay: TOX21_p53_BLA_p3_ratio: Tox21 HCT-116 p53 Agonism Beta-lactamase Assay, Ratio, Phase 3 (AID 2283596)
Outline: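 HCT116 p53-bla cells (4000/well) given compound in DMSO (217-fold dilution) after 5 h, incubated 16 h at 37C. CCF4-AM substrate 2 h at room temperature; 460/530 nm emission ratio, gain fitted against DMSO.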

Measured: AC50

Chain of Cellular tumor antigen p53 (Homo sapiens) (P04637 whole entry, looked up): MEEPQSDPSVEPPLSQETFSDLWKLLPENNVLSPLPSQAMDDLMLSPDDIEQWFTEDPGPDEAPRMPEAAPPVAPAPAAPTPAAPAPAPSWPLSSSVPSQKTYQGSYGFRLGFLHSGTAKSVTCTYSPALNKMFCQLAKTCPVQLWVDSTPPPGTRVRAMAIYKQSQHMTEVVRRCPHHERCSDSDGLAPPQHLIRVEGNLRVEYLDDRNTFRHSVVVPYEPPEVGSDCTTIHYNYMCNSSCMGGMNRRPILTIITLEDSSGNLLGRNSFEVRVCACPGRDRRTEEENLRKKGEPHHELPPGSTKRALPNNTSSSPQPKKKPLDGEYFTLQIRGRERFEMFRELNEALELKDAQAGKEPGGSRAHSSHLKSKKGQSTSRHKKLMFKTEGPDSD

CCC(=NOC/C=C/Cl)C1=C(O)CC(C2CCOCC2)CC1=O (stereo not given)
not listed: [16] | [17] | [18] | [19]
inactive: all other assays above

CC(C)[C@H](C(=O)O[C@H](C#N)c1cccc(Oc2ccccc2)c1)c1ccc(Cl)cc1
active: [3] 23.8 µM | [12] 3.2 µM | [13] 1.96 µM | [14] 2.82 µM | [15] 2.25 µM
not listed: [7] | [19]
inactive: all other assays above

CSc1nnc(C(C)(C)C)c(=O)n1N
active: [3] 9.92 µM
not listed: [7]
inactive: all other assays above

CSc1nc(NC(C)C)nc(NC(C)C)n1
active: [1] 76.7 µM | [3] 2.47 µM | [5] 50 µM
not listed: [7] | [8] | [10] | [17] | [18]
inactive: all other assays above

CC(C1CC1)C(O)(Cn1cncn1)c1ccc(Cl)cc1 (stereo not given)
active: [1] 28.1 µM | [12] 36.3 µM | [13] 24.8 µM | [14] 9.92 µM | [15] 9.24 µM
not listed: [5] | [16] | [18]
inactive: all other assays above
